The results in this text go back to PubChem BioAssay (NCI).

Test [1] can be described thus: NCI Yeast Anticancer Drug Screen. Data for the rad50 strain (AID 155).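 Note: 0% = growth of vehicle-only cultures of the same strain.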 As to conditions: S. cerevisiae rad50 strain growth inhibition, hits give high values. Put shortly: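 Relative growth inhibition (compound vs vehicle) was measured in yeast with a defined repair-gene alteration.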
Test [2] can be described thus: NCI Yeast Anticancer Drug Screen. Data for the mec2-1 strain (AID 157). As to conditions: S. cerevisiae mec2-1 strain, hits give high values. Put shortly: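 Strain: mec2-1 (DNA repair/cell cycle alteration). Compound exposure, then growth measured; inhibition expressed relative to vehicle.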
Test [3] can be described thus: NCI Yeast Anticancer Drug Screen. Data for the sgs1 mgt1 strain (AID 161).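 Note: 0% = growth of cultures given vehicle only.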 As to conditions: S. cerevisiae sgs1 mgt1 strain, hits give high values. Put shortly: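 Read-out: growth inhibition vs vehicle controls. Cells: mutant yeast strain deficient in DNA damage repair.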
Test [4] can be described thus: NCI Yeast Anticancer Drug Screen. Data for the cln2 rad14 strain (AID 165).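 Note: 0% = growth equal to vehicle treated cultures.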 As to conditions: S. cerevisiae cln2 rad14 strain, hits give high values. The method in brief:
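Compounds are applied to the cln2 rad14 yeast strain, and growth is then compared with that of vehicle-treated cultures to give inhibition.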

A short description of test [5]: NCI Yeast Anticancer Drug Screen. Data for the bub3 strain (AID 167). As to conditions: S. cerevisiae bub3 mutant strain, hits give high values. The method in brief: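 Screening used yeast with an engineered genetic alteration affecting cell cycle control. Compound-exposed cultures were compared with vehicle cultures, and reduced growth was taken as inhibition.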
Test [6] can be described thus: NCI Yeast Anticancer Drug Screen. Data for the mlh1 rad18 strain (AID 175). As to conditions: S. cerevisiae mlh1 rad18 strain growth inhibition, hits give high values. Put shortly: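 Read-out is yeast growth inhibition, calculated against vehicle-only controls. The compound was applied to a strain engineered with DNA damage repair alterations.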
The mark [7] stands for this setting: at 5.0 µM (retest, dose inferred, filed as 0.5).
Setting [8] is: at 50.0 µM (retest, dose inferred, filed as 5.0).

SMILES strings stand for the structures. This is part of a sample that, as a whole, favours compounds with a hit. Of some 79,000 tested, about 15% had one in any assay. Unmarked numbers belong to inactive results. Calls of active or inactive are those of the source. Cut-off read from the data, not from the text of the source: active = growth inhibition above about 70%; inactive = the rest.

`CCCCCCCCNc1ccc(Cl)cc1`: the growth inhibition is 46% in test [1] (setting [7]); 96% (active) in test [1] (setting [8]); 91.8% (active) in test [1] (at 50.0 µM); 26% in test [2] (setting [7]); 98% (active) in test [2] (setting [8]); 93% (active) in test [2] (at 50.0 µM). Moreover, the growth inhibition is 49% in test [3] (setting [7]); 97% (active) in test [3] (setting [8]); 98.2% (active) in test [3] (at 50.0 µM); 25% in test [4] (setting [7]); 94% (active) in test [4] (setting [8]); 81.2% (active) in test [4] (at 50.0 µM). Moreover, the growth inhibition in test [5] (setting [7]) was 8%; in test [5] (setting [8]) it was 97% (active); in test [5] (at 50.0 µM) it was 74.1% (active); in test [6] (setting [7]), 40%; in test [6] (setting [8]) it was 97% (active); in test [6] (at 50.0 µM), 98% (active).
On to `CC1(C(Cl)(Cl)Cl)C=CC(=NO)C=C1` (stereo not given), for which the growth inhibition in test [1] (setting [7]) is 1%; in test [1] (setting [8]), 28%; in test [1] (at 50.0 µM), 65.8%; in test [2] (setting [7]), 2%; in test [2] (setting [8]) it was 34%; in test [2] (at 50.0 µM) it was 21.4%. Moreover, the growth inhibition in test [3] (setting [7]) is 1%; in test [3] (setting [8]), 44%; in test [3] (at 50.0 µM), 70.8% (active); in test [4] (setting [7]) it was 3%; in test [4] (setting [8]), 26%; in test [4] (at 50.0 µM) it was 30.1%. The growth inhibition in test [5] (setting [7]) was -4%; in test [5] (setting [8]) it was 29%; in test [5] (at 50.0 µM) it was 18.7%; in test [6] (setting [7]) it was -4%; in test [6] (setting [8]), 34%; in test [6] (at 50.0 µM), 54.1%.
Take `CC(CO)(CO)Cc1ccccc1`: the growth inhibition in test [1] (setting [7]) is 1%; in test [1] (setting [8]), -6%; in test [1] (at 50.0 µM), 96.5% (active); in test [2] (setting [7]), -2%; in test [2] (setting [8]), 6%; in test [2] (at 50.0 µM), 97.9% (active). The growth inhibition in test [3] (setting [7]) was 0%; in test [3] (setting [8]), -5%; in test [3] (at 50.0 µM) it was 80.5% (active); in test [4] (setting [7]), -3%; in test [4] (setting [8]) it was -4%; in test [4] (at 50.0 µM), 92.3% (active). The growth inhibition in test [5] (setting [7]) is -1%; in test [5] (setting [8]) it was 1%; in test [5] (at 50.0 µM) it was 94% (active); in test [6] (setting [7]) it was 2%; in test [6] (setting [8]) it was -3%; in test [6] (at 50.0 µM), 93.2% (active).
In the case of `CCCCCCOC(=O)COc1ccccc1`, the growth inhibition was 4% in test [1] (setting [7]); 2% in test [1] (setting [8]); 23.6% in test [1] (at 50.0 µM); 0% in test [2] (setting [7]); -1% in test [2] (setting [8]); -0.8% in test [2] (at 50.0 µM). Besides, the growth inhibition in test [3] (setting [7]) is -1%; in test [3] (setting [8]) it was 3%; in test [3] (at 50.0 µM) it was 20.6%; in test [4] (setting [7]), 5%; in test [4] (setting [8]) it was 1%; in test [4] (at 50.0 µM) it was 40.8%. Further, the growth inhibition in test [5] (setting [7]) is 24%; in test [5] (setting [8]), 45%; in test [5] (at 50.0 µM) it was 15.8%; in test [6] (setting [7]), -1%; in test [6] (setting [8]) it was 0%; in test [6] (at 50.0 µM) it was 33.7%.
On to `O=C1CN(c2cccc(Cl)c2)C(=O)CN1/N=C/c1ccc[nH]1`, for which the growth inhibition in test [1] (setting [7]) is 4%; in test [1] (setting [8]), -3%; in test [1] (at 50.0 µM) it was 98.4% (active); in test [2] (setting [7]) it was 7%; in test [2] (setting [8]) it was 0%; in test [2] (at 50.0 µM), 99.2% (active). In addition, the growth inhibition in test [3] (setting [7]) was 10%; in test [3] (setting [8]), 0%; in test [3] (at 50.0 µM), 98.7% (active); in test [4] (setting [7]), 2%; in test [4] (setting [8]), -3%; in test [4] (at 50.0 µM) it was 97.9% (active). Moreover, the growth inhibition in test [5] (setting [7]) was 1%; in test [5] (setting [8]) it was -3%; in test [5] (at 50.0 µM), 98.3% (active); in test [6] (setting [7]) it was -3%; in test [6] (setting [8]), -5%; in test [6] (at 50.0 µM) it was 99% (active).
Consider `COc1ccc2c(Cc3cccc([N+](=O)[O-])c3)cncc2c1O`, for which the growth inhibition in test [1] (setting [7]) is 4%; in test [1] (setting [8]) it was 68%; in test [1] (at 50.0 µM), 29.8%; in test [2] (setting [7]) it was -2%; in test [2] (setting [8]), 86% (active); in test [2] (at 50.0 µM), 35.4%. The growth inhibition was -6% in test [3] (setting [7]); 65% in test [3] (setting [8]); 24% in test [3] (at 50.0 µM); 4% in test [4] (setting [7]); 76% (active) in test [4] (setting [8]); 37.1% in test [4] (at 50.0 µM). Besides, the growth inhibition in test [5] (setting [7]) is 3%; in test [5] (setting [8]), 91% (active); in test [5] (at 50.0 µM), 85% (active); in test [6] (setting [7]) it was 5%; in test [6] (setting [8]) it was 92% (active); in test [6] (at 50.0 µM), 58.8%.
As to `O=C1c2cccc3cccc(c23)C1(Br)Br`, the growth inhibition in test [1] (setting [7]) was 36%; in test [1] (setting [8]), 99% (active); in test [1] (at 50.0 µM), 68%; in test [2] (setting [7]), 20%; in test [2] (setting [8]), 99% (active); in test [2] (at 50.0 µM) it was 23.4%. In addition, the growth inhibition in test [3] (setting [7]) was 45%; in test [3] (setting [8]) it was 98% (active); in test [3] (at 50.0 µM) it was 70.8% (active); in test [4] (setting [7]), 37%; in test [4] (setting [8]), 95% (active); in test [4] (at 50.0 µM), 56.1%. For the same compound, the growth inhibition is 26% in test [5] (setting [7]); 97% (active) in test [5] (setting [8]); 55.6% in test [5] (at 50.0 µM); 54% in test [6] (setting [7]); 99% (active) in test [6] (setting [8]); 67.8% in test [6] (at 50.0 µM).
For the compound `CC(C)CCCOC(=O)c1cc([N+](=O)[O-])cc([N+](=O)[O-])c1`, the growth inhibition in test [1] (setting [7]) was 12%; in test [1] (setting [8]), 30%; in test [1] (at 50.0 µM), 67.8%; in test [2] (setting [7]), 2%; in test [2] (setting [8]), 27%; in test [2] (at 50.0 µM), 53.1%. Besides, the growth inhibition was 5% in test [3] (setting [7]); 51% in test [3] (setting [8]); 96% (active) in test [3] (at 50.0 µM); 3% in test [4] (setting [7]); 25% in test [4] (setting [8]); 54.2% in test [4] (at 50.0 µM). For the same compound, the growth inhibition is 0% in test [5] (setting [7]); 24% in test [5] (setting [8]); 72.6% (active) in test [5] (at 50.0 µM); 3% in test [6] (setting [7]); 70% (active) in test [6] (setting [8]); 93.8% (active) in test [6] (at 50.0 µM).
Regarding `O=C1CN(/N=C\c2ccc([N+](=O)[O-])o2)C(=O)N1`, the growth inhibition is 11% in test [1] (setting [7]); 48% in test [1] (setting [8]); 56.5% in test [1] (at 50.0 µM); 4% in test [2] (setting [7]); 29% in test [2] (setting [8]); 15.2% in test [2] (at 50.0 µM). Moreover, the growth inhibition in test [3] (setting [7]) was 2%; in test [3] (setting [8]), 39%; in test [3] (at 50.0 µM), 41%; in test [4] (setting [7]), -5%; in test [4] (setting [8]), 18%; in test [4] (at 50.0 µM), -8.35%. Further, the growth inhibition was 3% in test [5] (setting [7]); 26% in test [5] (setting [8]); 27.5% in test [5] (at 50.0 µM); 19% in test [6] (setting [7]); 65% in test [6] (setting [8]); 69.8% in test [6] (at 50.0 µM).
Consider `CCCCCC(C)(C)N=C=S`, for which the growth inhibition is 3% in test [1] (setting [7]); 0% in test [1] (setting [8]); 7% in test [1] (at 50.0 µM); -1% in test [2] (setting [7]); 2% in test [2] (setting [8]); -1.65% in test [2] (at 50.0 µM). In addition, the growth inhibition in test [3] (setting [7]) was -1%; in test [3] (setting [8]) it was -3%; in test [3] (at 50.0 µM), -1.85%; in test [4] (setting [7]), 5%; in test [4] (setting [8]), 1%; in test [4] (at 50.0 µM), 10.3%. For the same compound, the growth inhibition in test [5] (setting [7]) was 1%; in test [5] (setting [8]), 0%; in test [5] (at 50.0 µM), 8.3%; in test [6] (setting [7]), -5%; in test [6] (setting [8]), 1%; in test [6] (at 50.0 µM) it was -5.6%.
